Laboratory results as given in the supplement of paper PMC13380429.

What was measured:
[1] = system: Vero E6 infected with SARS-CoV-2; experiment: morphology score (similarity to uninfected cells); higher = more like uninfected cells; settings: 24 h
[2] = system: Vero E6 infected with SARS-CoV-2; experiment: SARS-CoV-2 infection rate relative to infected DMSO; higher = more infection, active = 60 or less; settings: 24 h

SMILES | morphology score [1] | SARS-CoV-2 infection rate [2]
COc1ccc(NS(=O)(=O)c2ccc(I)cc2)cc1N1CCN(C)CC1 (10 µM) | 0.195 | 98.5% (inactive)
C[C@]12CCC(=O)C=C1C=C[C@@H]1[C@@H]2CC[C@@]2(C)[C@H]1CC[C@@]2(O)CCC(=O)O [potassium-canrenoate] (10 µM) | -0.166 | 114% (inactive)
CC(C)(Oc1ccc(Cl)cc1)C(=O)O [clofibric-acid] (10 µM) | -0.0106 | 98.5% (inactive)
c1ccc([C@@H]2C[C@H]2NC2CCNCC2)cc1 (10 µM) | -0.09 | 114% (inactive)
C=C[C@]1(C)C[C@@H](OC(=O)CSC(C)(C)CNC(=O)[C@H](N)C(C)C)[C@]2(C)[C@H](C)CC[C@]3(CCC(=O)[C@H]32)[C@@H](C)[C@@H]1O [valnemulin] (10 µM) | 0.0538 | 116% (inactive)
CC(C)Cc1ccc([C@@H](C)C(=O)NS(C)(=O)=O)cc1 [reparixin] (10 µM) | 0.135 | 100% (inactive)
CC1Oc2cc(cnc2N)-c2c(nn(C)c2C#N)CN(C)C(=O)c2ccc(F)cc21 (stereo not drawn) (10 µM) | 0.32 | 99.5% (inactive)
COc1cc(Br)c(S(=O)(=O)Nc2ccc(C(F)(F)F)c(O[C@@H]3CCN(C)C3)c2)cc1OC (10 µM) | 0.024 | 104% (inactive)
COc1cccc2c1C(=O)c1c(O)c3c(c(O)c1C2=O)C[C@@](O)(C(C)=O)C[C@@H]3O[C@H]1C[C@H](N)[C@H](O)[C@H](C)O1 [daunorubicin] (10 µM) | -0.0163 | 106% (inactive)
